{"source": "PubChem BioAssay (NCI)", "assay_in_all_cases": "NCI-60 one-dose screen, 48 h (100 = growth as untreated, 0 = no growth, -100 = all killed)", "details_in_all_cases": "10 µM unless noted", "key": {"UACC-62 melanoma": {"test_system": "UACC-62 melanoma"}, "TK-10 renal": {"test_system": "TK-10 renal"}, "MOLT-4 leukemia": {"test_system": "MOLT-4 leukemia"}}, "note": "Several values for one entry are separate records, joined by “and”; a condition that tells them apart may be missing. Identical values can stand only once. About 83,000 compounds went through this panel and 20% of them were active in at least one assay; those are over-represented in the sample as a whole.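 Plates (96-well) were seeded with cells, treated with compound at one concentration, and incubated for 48 hours before percent growth was determined.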 Activity calls are given as the source filed them. Rule for the calls: active = growth percent below 10; inactive = the rest."}
{"molecule": "Cc1ccc(/C=N/Nc2cc(C)c3ccccc3n2)s1", "values": [{"measurement": "growth", "setting": "UACC-62 melanoma", "value": "-69.9% [100 µM] (active) and -49% [100 µM] (active)"}, {"measurement": "growth", "setting": "TK-10 renal", "value": "-63.7% [100 µM] (active) and -75.8% [100 µM] (active)"}]}
{"molecule": "N#Cc1c(=N)cc2c3ccccc3oc3c(C#N)c(N)[nH]c1c32", "values": [{"measurement": "growth", "setting": "UACC-62 melanoma", "value": "74.6% [100 µM] (inactive) and 13.9% [100 µM] (inactive)"}, {"measurement": "growth", "setting": "TK-10 renal", "value": "47.1% [100 µM] (inactive) and 2.25% [100 µM] (active)"}]}
{"molecule": "CC12CCC3c4cc(Br)c(O)c(Br)c4CCC3C1CCC2O", "note": "(stereo not given)", "values": [{"measurement": "growth", "setting": "UACC-62 melanoma", "value": "7.01% [100 µM] (active) and -44.7% [100 µM] (active)"}, {"measurement": "growth", "setting": "TK-10 renal", "value": "12.2% [100 µM] (inactive) and -95.7% [100 µM] (active)"}]}
{"molecule": "NC(=O)c1c(Br)c(Br)c(Br)c(Br)c1C(=O)O", "note": "(tested in a mixture with another compound)", "values": [{"measurement": "growth", "setting": "MOLT-4 leukemia", "value": "53% (inactive)"}]}
{"molecule": "CC12NC(=C(C#N)C#N)C(C#N)=C3NC(N)=C(C#N)C(=C31)Oc1ccccc12", "note": "(stereo not given)", "values": [{"measurement": "growth", "setting": "UACC-62 melanoma", "value": "7.06% [100 µM] (active) and -61.2% [100 µM] (active)"}, {"measurement": "growth", "setting": "TK-10 renal", "value": "22.5% [100 µM] (inactive) and -82.1% [100 µM] (active)"}]}
{"molecule": "CN(C)CCNc1ccc(NCC[N+](C)(C)Cc2ccc([N+](=O)[O-])cc2)c2c1C(=O)c1ccccc1C2=O", "values": [{"measurement": "growth", "setting": "UACC-62 melanoma", "value": "37.1% [25 µM] (inactive) and 1.14% [25 µM] (active)"}, {"measurement": "growth", "setting": "TK-10 renal", "value": "36.4% [25 µM] (inactive) and 2.65% [25 µM] (active)"}]}
{"molecule": "CC(O)c1cc2c(s1)C(=O)c1ccsc1C2=O", "note": "(stereo not given)", "values": [{"measurement": "growth", "setting": "UACC-62 melanoma", "value": "-61.7% [100 µM] (active) and -100% [100 µM] (active)"}, {"measurement": "growth", "setting": "TK-10 renal", "value": "-46.9% [100 µM] (active) and -98.9% [100 µM] (active)"}]}
{"molecule": "COc1cc2c(cc1O)Cc1c-2[n+](C)cc2cc(OC)c(OC)cc12", "values": [{"measurement": "growth", "setting": "UACC-62 melanoma", "value": "12.4% [100 µM] (inactive) and -100% [100 µM] (active)"}, {"measurement": "growth", "setting": "TK-10 renal", "value": "89.2% [100 µM] (inactive) and 4.86% [100 µM] (active)"}]}
